Measurements: PubChem BioAssay (NCI)
Values joined by “and” are separate entries in the source; they are usually repeats but may differ in a detail not shown here. Equal entries are not always repeated. The panel holds about 83,000 compounds, 20% with a hit somewhere; the sample as a whole holds those more often.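 Plates (96-well) were seeded with cells, treated with compound at one concentration, and incubated for 48 hours before percent growth was determined.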 Active and inactive are the calls of the source. How the source made its calls: active means growth percent below 10; inactive means the rest.

What was measured:
Test in all cases: NCI-60 one-dose screen, 48 h (100 = growth as untreated, 0 = no growth, -100 = all killed)
[1] = tested on: HCT-15 colon; conditions: 10 µM unless noted
[2] = tested on: HT29 colon; conditions: 10 µM unless noted
[3] = tested on: SNB-75 CNS; conditions: 10 µM unless noted
[4] = tested on: SNB-19 CNS; conditions: 10 µM unless noted
[5] = tested on: U251 CNS; conditions: 10 µM unless noted
[6] = tested on: PC-3 prostate; conditions: 10 µM unless noted
[7] = tested on: SK-MEL-5 melanoma; conditions: 10 µM unless noted
[8] = tested on: UACC-62 melanoma
[9] = tested on: LOX IMVI melanoma; conditions: 10 µM unless noted
[10] = tested on: SK-MEL-28 melanoma; conditions: 10 µM unless noted

| SMILES | growth [1] | growth [2] | growth [3] | growth [4] | growth [5] | growth [6] | growth [7] | growth ([8]; 10 µM unless noted) | growth [9] | growth [10] | growth ([8]; 10 µM) | growth ([8]; 100 µM) |
| --- | --- | --- | --- | --- | --- | --- | --- | --- | --- | --- | --- | --- |
| O=P(O)(O)OC1C(OP(=O)(O)O)C(OP(=O)(O)O)C(OP(=O)(O)O)C(OP(=O)(O)O)C1OP(=O)(O)O.[Cu+2] (stereo not drawn) | 102% (inactive) | 96.5% (inactive) | 136% (inactive) | 106% (inactive) | 32.6% (inactive) | 105% (inactive) | -56.1% (active) | 79.7% (inactive) | 69.7% (inactive) | 116% (inactive) |  |  |
| CCC(C)(O)CCC(C)(O)CC (stereo not drawn) | 112% (inactive) | 113% (inactive) | 108% (inactive) | 105% (inactive) | 104% (inactive) | 98.6% (inactive) | 104% (inactive) | 108% (inactive) |  | 124% (inactive) |  |  |
| CCOC(=O)C1=C(C)NC(C)=C(C(=O)OCC)C1 | 108% (inactive) and 90.8% (inactive) | 101% (inactive) and 102% (inactive) | 83.1% (inactive) and 76.6% (inactive) | 99.5% (inactive) |  | 82.4% (inactive) and 104% (inactive) | 101% (inactive) and 103% (inactive) | 94.4% (inactive) and 102% (inactive) | 98.4% (inactive) and 102% (inactive) | 105% (inactive) and 101% (inactive) |  |  |
| COc1cc2oc3cc(=O)cc4oc(-c5ccccc5)cc(c2c2c1CCC(c1ccccc1)O2)c43 (stereo not drawn) | 62.8% (inactive) | 71.9% (inactive) | 68.2% (inactive) | 98.9% (inactive) |  | 58.9% (inactive) | 78% (inactive) |  |  | 90.1% (inactive) | 73.5% (inactive) | 53% (inactive) and 10.4% (inactive) |
| COc1ccc(CCN=Cc2ccc(Cl)cc2)cc1OC | 106% (inactive) | 107% (inactive) | 127% (inactive) | 101% (inactive) |  | 116% (inactive) | 107% (inactive) | 107% (inactive) | 95.8% (inactive) | 121% (inactive) |  |  |
| CCCC(=O)Oc1ccc2ccccc2c1 | 109% (inactive) | 103% (inactive) | 105% (inactive) | 101% (inactive) | 95.5% (inactive) | 73.1% (inactive) | 97.3% (inactive) | 100% (inactive) |  | 114% (inactive) |  |  |
| COc1ccc2oc3c(ccc[n+]3C)c(=O)c2c1 | 100% (inactive) | 96.6% (inactive) | 100% (inactive) | 97.9% (inactive) |  | 93.1% (inactive) | 99.4% (inactive) | 92.6% (inactive) | 99.9% (inactive) | 103% (inactive) |  |  |
| Nc1ccc2ccc(NS(=O)(=O)N3CCCCC3)cc2c1 | 18.6% (inactive) | 4.34% (active) | 30.1% (inactive) | 40.3% (inactive) | 23.3% (inactive) | 43.6% (inactive) | 25.3% (inactive) | 16.7% (inactive) |  | 55.8% (inactive) |  |  |
| O=C1CCC(=O)N1CC1CC2CCC1C2 (stereo not drawn) | 107% (inactive) and 104% (inactive) | 103% (inactive) and 95.8% (inactive) | 87.2% (inactive) and 73.1% (inactive) | 101% (inactive) and 90.3% (inactive) | 91.7% (inactive) and 100% (inactive) | 94.1% (inactive) and 104% (inactive) | 110% (inactive) and 92.6% (inactive) | 96.5% (inactive) and 88.5% (inactive) | 101% (inactive) and 96.2% (inactive) | 109% (inactive) and 103% (inactive) |  |  |
| CS(=O)(=O)OCC1NC(=O)C(COS(C)(=O)=O)NC1=O (stereo not drawn) | 91.8% (inactive) and 88.4% (inactive) | 85.6% (inactive) and 81.3% (inactive) | 56.5% (inactive) and 100% (inactive) | 105% (inactive) and 110% (inactive) | 95.9% (inactive) and 93.9% (inactive) | 88.3% (inactive) and 82.6% (inactive) | 96.5% (inactive) and 103% (inactive) | 101% (inactive) and 102% (inactive) |  | 115% (inactive) and 112% (inactive) |  |  |
| O=C1C=CC[C@H](/C=C/c2ccccc2)O1 | 33.4% (inactive) and -52.8% (active) | 29.8% (inactive) and 28.4% (inactive) | 53.8% (inactive) and 70.9% (inactive) | 66.3% (inactive) and 17.5% (inactive) | 12.8% (inactive) and -30% (active) | 20.2% (inactive) and 13% (inactive) | 31.7% (inactive) and -11.8% (active) | 81.7% (inactive) and 6.21% (active) | 5.77% (active) and -35.8% (active) | 40.3% (inactive) and -22.5% (active) |  |  |
| CCCCC/C(C)=N\NC(N)=S | 79.4% (inactive) | 55.3% (inactive) | 86.6% (inactive) | 105% (inactive) |  | 89.4% (inactive) | 90% (inactive) | 96.2% (inactive) | 95.6% (inactive) | 94.2% (inactive) |  |  |
| CC(=O)Nc1ccc2oc(=O)ccc2c1 | 107% (inactive) | 106% (inactive) | 89% (inactive) | 102% (inactive) |  | 100% (inactive) | 97.8% (inactive) | 93.9% (inactive) | 99.7% (inactive) | 115% (inactive) |  |  |
| COC(=O)c1ccccc1Cl | 100% (inactive) |  | 96.6% (inactive) | 108% (inactive) |  | 96.9% (inactive) | 103% (inactive) | 104% (inactive) | 98.6% (inactive) | 115% (inactive) |  |  |
| C/C=C(/C(=O)NC(N)=O)C(C)C | 110% (inactive) |  | 120% (inactive) | 110% (inactive) | 98.8% (inactive) | 105% (inactive) | 115% (inactive) | 110% (inactive) | 100% (inactive) | 117% (inactive) |  |  |
| CNc1ccc(Cl)cc1S(=O)(=O)c1ccccc1[N+](=O)[O-] | 105% (inactive) and 91.3% (inactive) | 101% (inactive) and 106% (inactive) | 73.4% (inactive) and 11.4% (inactive) | 110% (inactive) and 104% (inactive) |  | 91.9% (inactive) and 96.2% (inactive) | 34.4% (inactive) and 95.6% (inactive) | 60.9% (inactive) and 69.8% (inactive) | 77.5% (inactive) and 81.4% (inactive) | 96.2% (inactive) |  |  |
| CC(=O)c1cc2ccccc2o1 | 99.6% (inactive) |  | 101% (inactive) | 108% (inactive) | 109% (inactive) | 99.9% (inactive) | 101% (inactive) | 102% (inactive) | 95.3% (inactive) | 96.6% (inactive) |  |  |
| CC(CN(C)C)CN1c2ccccc2Sc2ccccc21 (stereo not drawn) | 84.8% (inactive) and 89.2% (inactive) and 84.7% (inactive) |  | 64.2% (inactive) and 60.6% (inactive) and 43.4% (inactive) | 94.6% (inactive) and 80.4% (inactive) and 91.2% (inactive) | 73.4% (inactive) and 87.5% (inactive) and 76.9% (inactive) | 63.7% (inactive) and -49.1% (active) and 52.7% (inactive) | 87.1% (inactive) and 74% (inactive) and 89.3% (inactive) | 92.8% (inactive) and 65.9% (inactive) | 80.6% (inactive) and 83.5% (inactive) and 73.2% (inactive) | 87.6% (inactive) and 113% (inactive) and 68.2% (inactive) |  |  |
| CC(C)(C(=O)c1cccnc1)c1cccnc1 | 104% (inactive) and 105% (inactive) |  | 107% (inactive) and 103% (inactive) | 111% (inactive) and 115% (inactive) | 103% (inactive) and 116% (inactive) | 89.5% (inactive) and 92.5% (inactive) | 98.4% (inactive) and 106% (inactive) | 101% (inactive) and 103% (inactive) | 102% (inactive) and 111% (inactive) | 112% (inactive) and 121% (inactive) |  |  |
| N#Cc1c(N)nc2c(c(-c3ccc(Cl)cc3)nn2-c2ccccc2)c1C#N | 98.6% [100 µM] (inactive) |  | 104% [100 µM] (inactive) | 99.6% [100 µM] (inactive) | 92.8% [100 µM] (inactive) | 98.6% [100 µM] (inactive) | 103% [100 µM] (inactive) | 97.9% [100 µM] (inactive) | 96.6% [100 µM] (inactive) | 114% [100 µM] (inactive) |  |  |
| ON=C(C1CCCCC1)C1CCCCC1 | 106% (inactive) |  | 87.3% (inactive) | 100% (inactive) | 98.1% (inactive) | 98.1% (inactive) | 108% (inactive) | 91.8% (inactive) | 95.6% (inactive) | 102% (inactive) |  |  |
| O=C1c2ccccc2CN1c1ccccc1 | 107% (inactive) |  | 102% (inactive) | 88.9% (inactive) | 101% (inactive) | 116% (inactive) | 96.5% (inactive) | 85.9% (inactive) | 113% (inactive) | 120% (inactive) |  |  |
| O=C(O)C(Cc1ccc(OS(=O)(=O)Cc2ccccc2)cc1)NS(=O)(=O)Cc1ccccc1 (stereo not drawn) | 99.5% (inactive) and 108% (inactive) |  | 85.7% (inactive) and 94.9% (inactive) | 96.6% (inactive) and 105% (inactive) | 104% (inactive) | 123% (inactive) and 101% (inactive) | 97.5% (inactive) and 108% (inactive) | 108% (inactive) and 97.9% (inactive) |  | 108% (inactive) and 116% (inactive) |  |  |
